Reference: PubChem BioAssay AID602357 (National Center for Advancing Translational Sciences (NCATS), 2012)
Results filed as inconclusive are left out. Calls of active or inactive are those of the source. Calls come from the whole dose curve; as a rule, active = well fitted inhibition curve with a large enough effect; inconclusive = small, poorly fitted or top-dose-only effect; inactive = no such curve, though single readings can be large or run the other way.

Each compound was assayed against Luciferin 4-monooxygenase (Photinus pyralis) (UniProt P08659) (assay: FLuc inhibitory activity for the follow-up compounds in a biochemical assay with Km concentrations of substrate). Details: purified FLuc, Km substrates, luminescence; series mostly up to 57.5 µM; activity change, negative = inhibition: at the top concentration.
From the text: NCGC Assay Overview: Firefly (Photinus pyralis) luciferase is one of the most commonly used transcriptional reporters. It is considered one of the more dynamically responsive reporters - that is, responsive to changes in reporter transcription - as it requires no post-translational modifications and is enzymatically active directly after protein synthesis (Wood, 1998). With no endogenous expression in mammalian cells and without the requirement of external excitation, it offers very little background signal, thus generally providing excellent signal to background for most assays. Previous profiling work to determine the prevalence of compounds that affect FLuc enzymatic activity (PubChem AID 411) identified that ~3% of the MLSMR library (then at ~72K) inhibited FLuc. […] Of the compounds identified in this profile that inhibited FLuc, 151 compounds were selected for further analysis, in an effort to better understand their mode of inhibiting FLuc. The assay described here confirms the FLuc inhibitory activity of the 151 compounds.
NCGC Assay Protocol Summary: Reagents: 50mM Tris acetate, pH 7.5; 10mM Mg acetate; 10uM D-luciferin (Sigma #L9504); 10uM ATP; 0.01% Tween-20; 0.05% BSA; 10nM P. pyralis luciferase (Sigma #L9506) Control compounds used were two known firefly luciferase inhibitors (3-(5-(3-chlorophenyl)-1,2,4-oxadiazol-3-yl)benzoic acid and 5-(2-fluorophenyl)-3-phenyl-1,2,4-oxadiazole), and DMSO. Three microliters containing firefly luciferase substrates in buffer (final concentrations: 50mM Tris acetate, pH 7.5, 10mM Mg acetate, 0.01% Tween-20, 0.05% BSA, 10uM D-luciferin, and 10uM ATP) are dispensed into each well of a Greiner white, solid-bottom 1536-well format plate using a flying reagent dispenser (FRD). These assay plates were then treated with 23nL of compound or DMSO using a Kalypsys pin tool, which allows for delivery of a 12-point intraplate titration of each compound to the assay plate (quantitative HTS), with a final compound concentrations ranging from approximately ~60uM to 0.3nM. One microliter of firefly luciferase in 500mM Tris-acetate buffer was then delivered by FRD to each well for a final enzyme concentration of 10nM. Luciferase activity was then measured using a ViewLux CCD imager (PerkinElmer), with an average exposure time of 2-30 seconds (2X binning, medium/high gain).

Luciferin 4-monooxygenase (Photinus pyralis), sequence (P08659 whole entry, looked up): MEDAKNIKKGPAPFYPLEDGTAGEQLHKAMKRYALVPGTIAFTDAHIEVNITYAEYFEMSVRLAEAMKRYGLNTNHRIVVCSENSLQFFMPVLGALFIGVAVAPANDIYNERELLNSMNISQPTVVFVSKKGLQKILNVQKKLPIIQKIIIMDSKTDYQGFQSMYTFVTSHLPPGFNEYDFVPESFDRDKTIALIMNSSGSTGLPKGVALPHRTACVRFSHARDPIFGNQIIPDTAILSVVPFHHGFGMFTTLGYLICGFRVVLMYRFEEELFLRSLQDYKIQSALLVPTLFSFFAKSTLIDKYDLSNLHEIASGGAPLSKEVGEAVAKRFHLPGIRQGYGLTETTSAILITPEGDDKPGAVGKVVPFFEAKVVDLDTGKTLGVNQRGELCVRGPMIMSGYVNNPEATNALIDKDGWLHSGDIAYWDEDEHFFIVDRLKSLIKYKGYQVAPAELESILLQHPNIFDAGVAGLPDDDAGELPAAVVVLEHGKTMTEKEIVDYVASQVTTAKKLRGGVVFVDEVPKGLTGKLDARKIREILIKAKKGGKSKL

| Structure (SMILES) | Potency | activity change, negative = inhibition |
| --- | --- | --- |
| Nc1ccc2nc(-c3ccccc3)sc2c1 | 0.163 µM (active) |  |
| COc1cc(OC)cc(C(=O)Nc2ccccc2-c2nc3ccccc3s2)c1 |  | 6.62% (inactive) |
| Cc1c(NC(=O)c2cc(-n3cnnc3)ccc2Cl)cccc1-c1nc2ccccc2s1 | 0.58 µM (active) |  |
| CC(C)C(=O)Nc1cccc(C(=O)Nc2ccccc2C(=O)O)c1 | 5.8 µM (active) |  |
| CC(=O)Nc1cccc(C(=O)Nc2ccccc2C(=O)O)c1 | 32.6 µM (active) |  |
| O=C(Nc1ccccc1C(=O)O)c1ccc(NC(=O)C2CCCCC2)cc1 | 11.6 µM (active) |  |
| O=C(Nc1ccccc1C(=O)O)c1cccc(NC(=O)c2ccco2)c1 | 18.3 µM (active) |  |
| COc1ccccc1C(=O)Nc1ccc(C(=O)O)cc1 |  | -16.1% (inactive) |
| O=C(O)c1cccc(NC(=O)c2cccc(S(=O)(=O)N3CCCCC3)c2)c1 | 1.63 µM (active) |  |
| Nc1ccc(-c2nc3cc(N)ccc3s2)cc1 | 0.819 µM (active) |  |
| Cc1ccc(NS(=O)(=O)c2ccc(Cl)c(C(=O)Nc3cccc(C(=O)O)c3)c2)cc1 |  | -10.3% (inactive) |
| COc1ccc2nc(NC(=O)CCc3ccc(OC)c(OC)c3)sc2c1 |  | 3.41% (inactive) |
| CCOc1ccc2nc(NC(=O)Cc3cccs3)sc2c1 | 10.3 µM (active) |  |
| COc1ccc2nc(NC(=O)CCc3nc(-c4ccccc4F)no3)sc2c1 |  | -0.429% (inactive) |
| COc1ccc(Br)cc1C(=O)Nc1ccc(C(=O)O)cc1 |  | 0.649% (inactive) |
| Cc1ccc(C(=O)Nc2cccc(C(=O)O)c2)cc1 | 0.0326 µM (active) |  |
| COc1ccc(C(=O)Nc2nc3ccc(OC)cc3s2)cc1 | 1.83 µM (active) |  |
| Cc1ccccc1C(=O)Nc1cccc(C(=O)Nc2ccccc2C(=O)O)c1 | 32.6 µM (active) |  |
| COc1ccc2nc(NC(=O)c3ccco3)sc2c1 | 1.03 µM (active) |  |
| Cc1ccc2nc(-c3ccc(N)cc3)sc2c1 | 0.0819 µM (active) |  |

| Structure (SMILES) | Potency | activity change, negative = inhibition |
| --- | --- | --- |
| CC(C)c1ccc(C(=O)Nc2ccc(-c3nc4ccccc4s3)c(Cl)c2)cc1 |  | -34.9% (inactive) |
| O=C(O)c1ccc(NC(=O)c2cc(S(=O)(=O)N3CCCCC3)c(Cl)cc2Cl)cc1 |  | 8.63% (inactive) |
| O=C(O)c1cccc(NC(=O)c2ccccc2NC(=O)c2ccccc2F)c1 | 18.3 µM (active) |  |
| O=C(Cc1ccccc1)Nc1ccc(C(=O)Nc2ccccc2C(=O)O)cc1 | 20.6 µM (active) |  |
| O=C(O)c1cccc(NC(=O)c2ccc(COc3ccc(Cl)cc3)cc2)c1 | 3.66 µM (active) |  |
| O=C(Nc1c(Cl)cc(Cl)cc1-c1nc2ccccc2s1)c1ccc(Br)o1 |  | -2.8% (inactive) |
| COc1ccc2nc(NC(=O)c3ccccc3C(=O)O)sc2c1 | 18.3 µM (active) |  |
| Nc1ccccc1-c1nc2ccccc2s1 | 8.19 µM (active) |  |
| Cc1ccc(C(=O)O/N=C(\N)c2ccccn2)cc1 | 0.0291 µM (active) |  |
| COc1ccc(C(=O)Nc2ccccc2C(=O)N/N=C/c2ccc(O)c(OC)c2)cc1 | 0.0037 µM (active) |  |
| Cc1ccc(C(=O)Nc2cccc(C(=O)O)c2)cc1S(=O)(=O)N1CCCC1 | 0.058 µM (active) |  |
| O=C(O)c1cccc(NC(=O)c2cccc(NC(=O)C3CCCO3)c2)c1 (stereo not given) | 0.919 µM (active) |  |
| Nc1ccc(-c2nc3ccc(C(=O)O)cc3s2)cc1 | 0.0073 µM (active) |  |
| CCOc1ccc2nc(NC(=O)c3cccnc3)sc2c1 | 2.91 µM (active) |  |
| O=C(Nc1ccccc1C(=O)O)c1cccc(NC(=O)c2ccccc2Br)c1 | 32.6 µM (active) |  |
| O=C(Nc1ccccc1C(=O)O)c1cc(S(=O)(=O)NCc2ccccc2)ccc1Cl |  | -4.34% (inactive) |
| CCCC(=O)Nc1nc2ccc(OCC)cc2s1 | 13 µM (active) |  |
| O=C(Nc1ccc(Cl)cc1-c1nc2ccccc2s1)c1ccco1 |  | -8.61% (inactive) |
| O=C(Nc1cccc(-c2nc3ccccc3s2)c1)C1=COCCO1 | 18.3 µM (active) |  |
| O=C(O)c1ccccc1NC(=O)c1ccccc1Nc1ccccc1 | 18.3 µM (active) |  |
